Source: PubChem BioAssay (National Center for Advancing Translational Sciences (NCATS))
In the library only some 1.5% were active in any assay of this set; here they are far more common.
IDH1 R132H inh: blocks human mutant IDH1 R132H enzyme. Potency, µM (doses to about 76.6 µM), hits mostly inhibitors. IDH1-R132H enzyme, NADPH consumption, diaphorase/resazurin fluorescence. AID 602179. hit rate 0.093% among 390,000. O75874; note: nearly all actives have a fitted effect of over 65% in size
Target sequence (O75874 whole entry R132H, stated change not applied): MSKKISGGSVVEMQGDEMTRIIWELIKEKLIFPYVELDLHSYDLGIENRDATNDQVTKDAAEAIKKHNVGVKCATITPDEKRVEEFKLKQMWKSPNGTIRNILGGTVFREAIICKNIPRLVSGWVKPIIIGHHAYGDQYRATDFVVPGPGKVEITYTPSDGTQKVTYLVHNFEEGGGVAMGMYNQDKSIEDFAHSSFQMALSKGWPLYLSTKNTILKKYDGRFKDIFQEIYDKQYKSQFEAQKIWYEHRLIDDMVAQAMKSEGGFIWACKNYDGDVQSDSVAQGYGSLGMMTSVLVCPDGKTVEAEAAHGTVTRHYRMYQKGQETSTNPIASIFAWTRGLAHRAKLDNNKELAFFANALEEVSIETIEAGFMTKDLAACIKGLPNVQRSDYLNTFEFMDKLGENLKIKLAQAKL
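IDH1-R132H (0.5 ug/mL dispensed) in pH 7.5 Tris buffer was preincubated 30 min with compound, then given a substrate mix of 0.016 mM NADPH and 2 mM alpha-KG for 80 min at room temperature; remaining NADPH was read by diaphorase/resazurin fluorescence.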
Eya2 inh: blocks the phosphatase activity of human Eya2. O00167. recombinant Eya2, OMFP fluorescence dephosphorylation (OMFP is methylfluorescein phosphate). Potency, µM (highest dose often 76.9 µM), most hits filed as inhibitors. hit rate 0.006% among 330,000
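Eya2 protein (added as 0.2 uM solution) was preincubated with compound for 10 min at ambient temperature in 50 mM HEPES pH 7.5, 50 mM NaCl, 5 uM MgCl2, 0.05% BSA, 1 mM DTT. OMFP (added at 50 uM) then reacted 10 min; fluorescence read at 485/525 nm.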
Coupling enz: inhibits coupling enzyme system, counter-screen for aldolase hits. coupling enzyme system counterscreen, AmpLite Red fluorescence. activity change, negative = inhibition, % at 58.2 µM, hits read low. hit rate 0.67% among 290,000; in the data active = activity change below about -30%
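Counterscreen of the coupled detection system alone, without aldolase: glyceraldehyde-3-phosphate coupling enzymes plus AmpLite Red readout. Compounds at 57.5 uM final, 10 min RT preincubation, 20 min RT reaction, fluorescence 525/598 nm.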
TrxR1 substrate: is turned over as a substrate by rat TrxR1. purified TrxR1 substrate turnover, NADPH consumption readout. hit rate 0.01% among 390,000. Potency, µM (highest dose often 114 µM). O89049; note: nearly all actives have a fitted effect of over 50% in size
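Rat TrxR1, dispensed at 90 nM, was prereduced with 400 uM NADPH (final) for 5 min at ~22 deg C, then incubated with compound 15 min before 400 uM selenite. A first-read NADPH fluorescence drop versus no-compound background flagged substrates.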
TrxR1 inh: rat TrxR1 inhibition; recombinant rTrxR1, NADPH fluorescence consumption, selenite substrate; hit rate 1% among 390,000; AID 588453; O89049; Potency, µM (series often up to 114 µM), actives largely listed as inhibitors; note: nearly all actives have a fitted effect of over 65% in size
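Rat TrxR1 (90 nM in the dispensed reagent) was pre-reduced with 400 uM NADPH for 5 min at room temperature, then incubated with compound for 15 min. After 400 uM selenite was added, NADPH fluorescence (Ex 340/Em 450 nm) was followed for 8 min.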
Resorufin autofl: interferes with resorufin fluorescence in IDH1 counter-screen; 750 tested, under 10 active; Resorufin detection reagent fluorescence interference, cell-free; inhibition of signal, % at 51.2 µM; shares compounds with IDH1 R132H inh; AID 623980
IDH1 WT: inhibits human wild-type IDH1, mutant selectivity check; shares compounds with IDH1 R132H inh; WT IDH1 enzyme, NADPH diaphorase/resazurin fluorescence; Potency, µM (series often up to 115 µM), most hits filed as inhibitors; hit rate 9% among 750; note: nearly all actives have a fitted effect of over 55% in size
Target sequence (O75874 whole entry, looked up): as the sequence (O75874 whole entry R132H, stated change not applied) above, with H132R counted along it
IDH1 R132H conf: inhibits human mutant IDH1 enzyme in cherrypick confirmation; shares compounds with IDH1 R132H inh; hit rate 83% among 750; IDH1 R132H enzyme, NADPH diaphorase/resazurin fluorescence; Potency, µM (series often up to 76.6 µM), hits mostly inhibitors; note: nearly all actives have a fitted effect of over 50% in size
Hits are given with their value. Unless noted, calls come from the whole dose curve; as a rule, active = well fitted curve in the direction sought with a large enough effect; inconclusive = small, poorly fitted or top-dose-only effect, or another doubt; inactive = no such curve, though single readings can be large; an effect the other way counts as inactive or inconclusive.

What do the screens show for `c1coc(CNc2ncnc3c2nc2n3CCCC2)c1`?
TrxR1 substrate: inactive; TrxR1 inh: inactive

Results for CC1(C)Oc2ccc3ccc(=O)oc3c2/C(=C/Nc2ccccn2)C1=O ?
IDH1 R132H inh: 29µM; Eya2 inh: inactive; Coupling enz: inactive; TrxR1 substrate: inactive; TrxR1 inh: inactive; Resorufin autofl: inactive; IDH1 WT: inactive; IDH1 R132H conf: 11µM

How did CC[C@@H](CCC=C(C)C)C(=O)N(Cc1ccccc1)c1ccccc1 do in these assays?
IDH1 R132H inh: inconclusive; Eya2 inh: inactive; TrxR1 substrate: inactive; TrxR1 inh: inactive; Resorufin autofl: inactive; IDH1 WT: inconclusive; IDH1 R132H conf: 16µM

Results for Cc1ccc(-c2ccc(/C=C3\C(=O)ON=C3c3ccccc3)o2)c([N+](=O)[O-])c1 ?
IDH1 R132H inh: 52.1µM; Eya2 inh: inactive; Coupling enz: inactive; TrxR1 substrate: inactive; TrxR1 inh: 11.2µM; Resorufin autofl: inactive; IDH1 WT: 79.4µM; IDH1 R132H conf: 35.5µM

Results for CCOC(=O)N1CCN(c2cc(=O)n(-c3ccc(OC)cc3)c(=O)[nH]2)CC1 ?
IDH1 R132H inh: inactive; Eya2 inh: inactive; Coupling enz: inactive; TrxR1 substrate: inactive; TrxR1 inh: inconclusive

Results for C[C@H]1CN([C@@H](C)CO)C(=O)c2cccc(NC(=O)Nc3ccc(C(F)(F)F)cc3)c2O[C@@H]1CN(C)S(=O)(=O)c1ccccc1 ?
IDH1 R132H inh: inconclusive; Eya2 inh: inactive; TrxR1 substrate: inactive; TrxR1 inh: inactive; Resorufin autofl: inactive; IDH1 WT: inactive; IDH1 R132H conf: inconclusive

What do the screens show for `CCOc1ccc(-c2n[nH]c(C)c2-c2ccccc2OC)c(O)c1`?
IDH1 R132H inh: inactive; Eya2 inh: inactive; Coupling enz: inactive; TrxR1 substrate: inactive; TrxR1 inh: inactive

Results for O=C(c1ccc(Cl)cc1)c1c[nH]c(C(=O)C(Cl)(Cl)Cl)c1 ?
IDH1 R132H inh: inconclusive; Eya2 inh: inactive; Coupling enz: inactive; TrxR1 substrate: inactive; TrxR1 inh: inactive; Resorufin autofl: inactive; IDH1 WT: inactive; IDH1 R132H conf: 25µM

What do the screens show for `C=CC1=C2C=C(C3CC3)N(CCOC)C=C2C(=O)C(C)(OC(=O)c2ccco2)C1=O` (centres undefined)?
Coupling enz: inactive

How did CCOC(=O)Cc1csc(NC(=O)NC2(C(F)(F)F)Oc3cc(Cl)c(Cl)cc3O2)n1 do in these assays?
IDH1 R132H inh: inactive; Eya2 inh: inactive; Coupling enz: inactive; TrxR1 substrate: inactive; TrxR1 inh: inconclusive

What do the screens show for `Cc1ccc2c(c1)C/C(=C/c1ccc(N(C)C)cc1)C2=O`?
TrxR1 substrate: inactive; TrxR1 inh: inactive

How did CN(C)c1ccc(/C=C/c2nc3ccccc3s2)c(Cl)c1 do in these assays?
TrxR1 substrate: inactive; TrxR1 inh: inactive

Results for O=C(NC1CCCCC1)N(Cc1ccc(F)cc1)Cc1nc2ccccc2c(=O)[nH]1 ?
IDH1 R132H inh: inconclusive; Eya2 inh: inactive; Coupling enz: inactive; TrxR1 substrate: inactive; TrxR1 inh: inactive; Resorufin autofl: inactive; IDH1 WT: inactive; IDH1 R132H conf: 28.2µM

What do the screens show for `CCOC(=O)c1cc(-c2ccc(/C=C3/C(=O)N(c4ccc(C(=O)O)cc4)N=C3C)o2)ccc1Cl`?
IDH1 R132H inh: inconclusive; Eya2 inh: inactive; Coupling enz: inactive; TrxR1 substrate: inactive; TrxR1 inh: inactive; Resorufin autofl: inactive; IDH1 WT: 5.01µM; IDH1 R132H conf: 1.26µM

How did CCCCC1=CC2=CC(=O)C(C)(OC(=O)CCC(=O)OC)C(=O)C2=CO1 (centres undefined) do in these assays?
Coupling enz: inactive

How did CC(c1ccccc1)n1c(-c2cccs2)nc2c(c(=O)c3ccccc3n2C)c1=O (centres undefined) do in these assays?
IDH1 R132H inh: 32µM; Eya2 inh: inactive; Coupling enz: inactive; TrxR1 substrate: inactive; TrxR1 inh: inactive; Resorufin autofl: inactive; IDH1 WT: inactive; IDH1 R132H conf: 7.9µM

What do the screens show for `COc1ccc(C#Cc2c(-c3ccccc3)n(C)c3ccccc23)cc1`?
IDH1 R132H inh: inactive; Eya2 inh: inactive; TrxR1 substrate: inactive; TrxR1 inh: inconclusive

What do the screens show for `CC(CCc1ccccc1)NC(=O)COC(=O)c1ccc(S(C)(=O)=O)c([N+](=O)[O-])c1` (centres undefined)?
IDH1 R132H inh: inconclusive; Eya2 inh: inactive; Coupling enz: inactive; TrxR1 substrate: inactive; TrxR1 inh: 0.794µM; Resorufin autofl: inactive; IDH1 WT: inactive; IDH1 R132H conf: inconclusive

What do the screens show for `Cc1cc(C#N)c(C)c(SCc2[nH]nc3c2C(c2ccccc2)C(C#N)=C(N)O3)n1` (centres undefined)?
IDH1 R132H inh: inconclusive; Eya2 inh: inactive; Coupling enz: inactive; TrxR1 substrate: inactive; TrxR1 inh: inconclusive; Resorufin autofl: inactive; IDH1 WT: inconclusive; IDH1 R132H conf: 35.5µM

How did O=C(Cc1ccc(OCc2ccccn2)cc1)NO do in these assays?
TrxR1 substrate: inactive; TrxR1 inh: inactive

How did CCOC(=O)c1cc(-c2ccc(/C=N\n3cnnc3)o2)ccc1Cl do in these assays?
IDH1 R132H inh: inactive; Eya2 inh: inactive; Coupling enz: inactive; TrxR1 substrate: inactive; TrxR1 inh: inactive

What do the screens show for `O=P1(O)Oc2c(c(-c3ccccc3)cc3ccccc23)-c2c(-c3ccccc3)cc3ccccc3c2O1`?
Coupling enz: inactive

What do the screens show for `COc1cc2nc(CCNCc3ccccc3)nc(NC3CCN(C)CC3)c2cc1OC`?
TrxR1 substrate: inactive; TrxR1 inh: inconclusive

How did C[n+]1c(/C=C/c2ccc(N)cc2)sc2ccccc21 do in these assays?
TrxR1 substrate: inactive; TrxR1 inh: inactive

Results for COc1cccc(OC)c1C(=O)Oc1ccc2c(c1)O/C(=C\c1ccncc1)C2=O ?
IDH1 R132H inh: inconclusive; Eya2 inh: inactive; Coupling enz: inactive; TrxR1 substrate: inactive; TrxR1 inh: inactive; Resorufin autofl: inactive; IDH1 WT: inactive; IDH1 R132H conf: 20µM

What do the screens show for `N#CC(=C1C=C(Br)C(=NO)C=C1Cl)c1ccc(Cl)cc1`?
IDH1 R132H inh: inconclusive; Resorufin autofl: inactive; IDH1 WT: inconclusive; IDH1 R132H conf: 28µM
